Results reported in PubChem BioAssay (EPA / NIEHS).
Calls of active or inactive are those of the source. How the source made its calls: active means hit-call score of the fitted dose curve at least 0.9, where 1 is the maximum; inactive means score below 0.9.

Experiments:
[1] = APR_HepG2_CellCycleArrest_24hr: Apredica 24-hour HepG2 Assay for Cell Cycle Arrest (AID 2282905); conditions: imaging, actives raise or lower the signal;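 further: cell cycle arrest scored as ratio of 2N to 4N nuclear DNA content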
In short: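 HepG2 cells were exposed to compounds at 0.39–200 uM (ten concentrations, duplicate) in 0.5% v/v DMSO for 24 hr. After formaldehyde fixation and Triton permeabilization, Hoechst 33342-stained nuclei were imaged at 20x; DNA content was quantified, with bidirectional fitting against DMSO.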

[2] = APR_HepG2_NuclearSize_24hr: Apredica 24-hour HepG2 Assay for Nuclear Size (AID 2282907); conditions: high-content imaging, actives raise or lower the signal
In short: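 HepG2 human liver cells were exposed for 24 hr to compounds at 0.39–200 uM (ten concentrations, duplicate) in 0.5% v/v DMSO. They were then formaldehyde-fixed, Triton-permeabilized and Hoechst 33342-stained, and nuclear diameter was imaged at 20x. Bidirectional fits were made against DMSO.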

[3] = APR_HepG2_CellLoss_24hr: Apredica 24-hour HepG2 Assay for Cell Loss (AID 2282908); conditions: high-content imaging;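 on AC50: fit in both directions so a hit may be cell loss or gain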
In short: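 Compounds were tested at 0.39–200 uM in duplicate with 0.5% v/v DMSO final. Cells were then fixed in 3.7% formaldehyde, Hoechst 33342 nuclei were imaged at 20x by HCS, and cell number was fitted bidirectionally against DMSO.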

[4] = APR_HepG2_MicrotubuleCSK_24hr: Apredica 24-hour HepG2 Assay for Microtubule CSK Stabilty (AID 2282909); conditions: HepG2 microtubule cytoskeleton imaging, actives raise or lower the signal
In short: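 HepG2 cells exposed 24 h to compounds at 0.39–200 uM (duplicate, 0.5% v/v DMSO final), then fixed, permeabilized and immunostained for alpha-tubulin with Hoechst 33342. Cytoskeleton imaged at 20x; bidirectional fit versus DMSO baseline.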

[5] = APR_HepG2_MitoticArrest_24hr: Apredica 24-hour HepG2 Assay for Mitotic Arrest (AID 2282910); conditions: high-content imaging, actives raise or lower the signal
In short: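 HepG2 human liver cells were exposed to compounds at 0.39–200 uM (10 concentrations, duplicate) in 0.5% v/v DMSO for 24 hr, then fixed and immunostained for phospho-histone H3 with Hoechst 33342. Mitotic arrest came from HCS fluorescent imaging, fitted bidirectionally against DMSO.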

[6] = APR_HepG2_MitoMembPot_24hr: Apredica 24-hour HepG2 Assay for Mitochondrial Membrane Potential (AID 2282911); conditions: imaging, actives raise or lower the signal
In short: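 Cells are dosed for 24 hr across 0.39 to 200 uM with solvent held at 0.5% DMSO. They are then stained with 250 nM MitoTracker Red CMXRos for 30 min, fixed in 3.7% formaldehyde and imaged.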

[7] = APR_HepG2_MitoMass_24hr: Apredica 24-hour HepG2 Assay for Mitochondrial Mass (AID 2282912); conditions: high-content imaging, actives raise or lower the signal
In short: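 Human HepG2 liver cells were exposed for 24 hr to compounds at 0.39–200 uM (duplicates, 0.5% v/v DMSO final). They were stained live with 250 nM MitoTracker Red CMXRos for 30 min, fixed in 3.7% formaldehyde, and imaged by HCS fluorescence; signals were fitted bidirectionally against DMSO.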

[8] = APR_HepG2_p53Act_24hr: Apredica 24-hour HepG2 Assay for p53 Activation (AID 2282913); conditions: high-content imaging, actives raise or lower the signal;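 further: p53 protein immunofluorescence averaged per cell in HepG2 with Hoechst nuclei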
In short: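 Human HepG2 liver cells; 24 hr cpd treatment, 0.39–200 uM, 0.5% DMSO final. Fixed in 3.7% formaldehyde, permeabilized with 0.5% Triton X-100, stained with anti-p53/Cy5 plus Hoechst 33342. Six images per well at 20x; gain or loss vs DMSO.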

[9] = APR_HepG2_CellCycleArrest_72hr: Apredica 72-hour HepG2 Assay for Cell Cycle Arrest (AID 2282914); conditions: high-content imaging, actives raise or lower the signal
In short: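 Read-out is Hoechst-stained nuclear DNA content measured by automated fluorescence imaging (20x, six images per well), fitted in both directions relative to DMSO. Human HepG2 liver cells received 0.39–200 uM compound for 72 hr at 0.5% v/v DMSO.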

[10] = APR_HepG2_CellLoss_72hr: Apredica 72-hour HepG2 Assay for Cell Loss (AID 2282915); conditions: high-content imaging
In short: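 HepG2 cells were exposed for 72 hr to compounds at 0.39–200 uM (ten concentrations, duplicate) in 0.5% v/v final DMSO. Nuclei were stained with Hoechst 33342 after 3.7% formaldehyde fixation, imaged at 20x, and counted; fits bidirectional versus DMSO.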

[11] = APR_HepG2_P-H2AX_72hr: Apredica 72-hour HepG2 Assay for H2AX Phosphorylation (AID 2282916); conditions: imaging, actives raise or lower the signal;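 further: phospho-histone H2A.x immunostain intensity per cell marking DNA damage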
In short: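 HepG2 human liver cells were exposed for 72 hr to compounds at 0.39–200 uM (10 concentrations, duplicate per plate) in 0.5% v/v DMSO. Fixed, permeabilized cells were immunolabeled for phospho-histone H2A.x with Hoechst 33342 and imaged by HCS fluorescence; bidirectional fit versus DMSO.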

[12] = APR_HepG2_StressKinase_72hr: Apredica 72-hour HepG2 Assay for Stress Kinase (AID 2282921); conditions: HepG2 stress kinase (phospho-c-Jun) imaging, actives raise or lower the signal
In short: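 Cells were exposed for 72 h to ten concentrations (0.39–200 uM, duplicate) at 0.5% v/v DMSO final, then fixed with 3.7% formaldehyde, permeabilized and immunostained for phospho-c-Jun (Cy3 secondary) with Hoechst nuclear counterstain.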

[13] = APR_HepG2_StressKinase_24hr: Apredica 24-hour HepG2 Assay for Stress Kinase (AID 2282922); conditions: HepG2 stress kinase (phospho-c-Jun) imaging, actives raise or lower the signal
In short: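 HepG2 cells exposed 24 hr to compound at 0.39–200 uM (10 concentrations, duplicate), 0.5% v/v DMSO final. Fixed in 3.7% formaldehyde, permeabilized with Triton X-100, immunolabeled for phospho-c-Jun with Hoechst 33342; HCS fluorescence imaging, bidirectional fit versus DMSO.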

[14] = APR_HepG2_p53Act_72hr: Apredica 72-hour HepG2 Assay for p53 Activation (AID 2282923); conditions: high-content imaging, actives raise or lower the signal;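 further: average cellular p53 protein immunofluorescence intensity in HepG2 cells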
In short: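 Cells were dosed for 72 hr with compounds at 0.39–200 uM in duplicate (final DMSO 0.5% v/v), then fixed in 3.7% formaldehyde, permeabilized with Triton X-100 and immunostained for p53 (Cy5) with Hoechst 33342 nuclear counterstain.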

[15] = APR_HepG2_NuclearSize_72hr: Apredica 72-hour HepG2 Assay for Nuclear Size (AID 2282925); conditions: high-content imaging, actives raise or lower the signal
In short: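 HepG2 cells were exposed to compounds at ten concentrations from 0.39 to 200 uM (duplicate, 0.5% DMSO final) for 72 hr. After fixation in 3.7% formaldehyde, nuclei were stained with Hoechst 33342 (2 ug/mL) and imaged at 20x.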

[16] = APR_HepG2_MitoMembPot_72hr: Apredica 72-hour HepG2 Assay for Mitochondrial Membrane Potential (AID 2282917); conditions: imaging, actives raise or lower the signal
In short: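 HepG2 cells exposed 72 h to compounds at 0.39–200 uM (0.5% v/v DMSO, duplicates); MitoTracker Red CMXRos 250 nM loaded 30 min before 3.7% formaldehyde fixation, imaged by HCS fluorescence. Bidirectional fit versus DMSO.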

[17] = APR_HepG2_MitoticArrest_72hr: Apredica 72-hour HepG2 Assay for Mitotic Arrest (AID 2282918); conditions: high-content imaging, actives raise or lower the signal
In short: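 Read-out is phospho-histone H3 immunofluorescence with Hoechst nuclear segmentation, imaged at 20x. Human HepG2 liver cells received ten concentrations (0.39–200 uM, final DMSO 0.5% v/v) for 72 hr before fixation. Gain or loss of signal was fitted relative to DMSO.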

[18] = APR_HepG2_MicrotubuleCSK_72hr: Apredica 72-hour HepG2 Assay for Microtubule CSK Stabilty (AID 2282919); conditions: HepG2 microtubule cytoskeleton, high-content imaging, actives raise or lower the signal
In short: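 HepG2 human liver cells were dosed for 72 h at ten concentrations from 0.39 to 200 uM in duplicate (0.5% v/v DMSO final). Fixed, permeabilized cells were immunostained for alpha-tubulin (Cy5) with a Hoechst counterstain and imaged at 20x.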

[19] = APR_HepG2_P-H2AX_24hr: Apredica 24-hour HepG2 Assay for H2AX Phosphorylation (AID 2282920); conditions: high-content imaging, actives raise or lower the signal
In short: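 HepG2, 24 hr, cpd 0.39–200 uM (10 conc, duplicate), DMSO 0.5% v/v final. Fix 3.7% formaldehyde, Triton X-100 permeabilize, anti-phospho-H2A.x 1:200 + Hoechst 2 ug/mL. Imaged, bidirectional fit vs DMSO.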

[20] = APR_HepG2_MitoMass_72hr: Apredica 72-hour HepG2 Assay for Mitochondrial Mass (AID 2282924); conditions: high-content imaging, actives raise or lower the signal;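 further: MitoTracker Red CMXRos stain intensity per cell imaged as mitochondrial mass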
In short: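 HepG2 cells were exposed for 72 hr to compounds at 0.39–200 uM (ten concentrations, duplicate, 0.5% v/v DMSO final). Live cells were stained with 250 nM MitoTracker Red CMXRos for 30 min, then fixed in 3.7% formaldehyde and imaged by HCS fluorescence.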

Measured: AC50

C[N+](C)(C)CC1CO1 (centres undefined)
active: [1] 81.2 µM
inactive: [2] | [3] | [4] | [5] | [6] | [7] | [8] | [9] | [10] | [11] | [12] | [13] | [14] | [15]

CCCCCOC(=O)c1ccccc1C(=O)OCCCCC
inactive: [1] | [2] | [3] | [4] | [5] | [6] | [7] | [11] | [16] | [17] | [18] | [19] | [12] | [13] | [14] | [20] | [15]
active: [9] 95.9 µM | [10] 106 µM

CCC(C)c1ccc(O)cc1 (centres undefined)
inactive: [1] | [2] | [3] | [4] | [5] | [6] | [7] | [8] | [9] | [10] | [11] | [16] | [17] | [18] | [12] | [13] | [14] | [20] | [15]

O=[N+]([O-])c1ccc(Oc2ccc(Cl)cc2Cl)cc1
active: [3] 80.8 µM | [10] 89.7 µM | [17] 71 µM
inactive: [1] | [2] | [4] | [5] | [6] | [7] | [9] | [11] | [16] | [18] | [19] | [12] | [13] | [14] | [20] | [15]

ClCCOCCCl
inactive: [1] | [2] | [3] | [4] | [5] | [6] | [7] | [8] | [9] | [10] | [11] | [16] | [17] | [18] | [12] | [13] | [14] | [20] | [15]

c1ccc2c(c1)-c1cccc3cccc-2c13
inactive: [1] | [2] | [4] | [6] | [7] | [16] | [18] | [19] | [12] | [13] | [14] | [20] | [15]
active: [3] 85.7 µM | [5] 107 µM | [9] 111 µM | [10] 106 µM | [11] 108 µM | [17] 87.1 µM

CC(C)(C)C(O)(CCc1ccc(Cl)cc1)Cn1cncn1 (centres undefined)
active: [3] 104 µM | [4] 115 µM | [5] 107 µM | [7] 124 µM | [9] 102 µM | [10] 116 µM | [11] 111 µM | [17] 99.6 µM | [18] 107 µM | [19] 113 µM | [12] 113 µM | [13] 108 µM | [14] 121 µM | [20] 105 µM
inactive: [1] | [2] | [6] | [16] | [15]
